Data as given in PubChem BioAssay AID1347076 (National Center for Advancing Translational Sciences (NCATS), 2019).
In all, about 400,000 compounds went through this assay and about 13,000 (3.2%) were called active. Roughly 18% stayed inconclusive and do not appear here. The call rests on the fitted dose curve; in most records, active means well fitted cell-killing curve with a large enough effect; inconclusive means small, poorly fitted or top-dose-only effect, or effect the other way; inactive means flat fitted curve, though single readings scatter. Shown is part of a subset that was picked to be rich in actives. A call without a number means that no potency is given here.

Experiment: qHTS assay for MDR1-selective chemotherapeutics: Primary screen using the drug-selected MDR subline cells KB-V1; further: nearly all actives have a fitted effect of over 60% in size
Settings: KB-V1 MDR cells viability, CellTiter-Glo, 72 h; series mostly up to 46.1 µM
Description: A prime difficulty in effectively treating cancer is the development of cellular resistance to multiple structurally unrelated anticancer drugs, a phenomenon known as multidrug resistance (MDR). […] Numerous strategies to overcome P-gp-mediated MDR have been explored, including the design of drugs that evade recognition and efflux, and development of inhibitors to block efflux and restore drug accumulation. […] An alternative approach is to exploit resistance by identifying drugs that target MDR cells over the non-resistant parental cells from which they were selected. […] The development of MDR1-selective agents represents a new strategy for resolving multidrug resistance, as it remains a long-standing clinical challenge for cancer chemotherapy.
Our goal is to identify compounds that selectively kill P-gp-expressing MDR cells. We will identify MDR1-selective compounds by comparing toxicity of compounds in the screening library against parental, drug-naive (KB-3-1) adenocarcinoma cells as well as their drug-selected MDR sub-line (KB-V1). The differential toxicity of compounds against these two cell lines will be used to identify MDR1-selective compounds, whose cytotoxicity is potentiated, rather than diminished, by P-gp expression. This assay will be utilized to conduct a quantitative high-throughput screen (qHTS) in collaboration with the NIH Chemical Genomics Center to identify selective agents, and probe hits arising from the screen will be validated using secondary assays and characterized through a well-established follow-up research program. This screen was run against the entire NCGC library collection of about 400,000 compounds.
NIH Molecular Libraries Probe Production Network [MLPCN]
NIH Chemical Genomics Center [NCGC]
PI: Michael Gottesman, National Cancer Institute, NIH
Briefly, 5 microL of media containing either KB-V1 cells (columns 1-2, 4-48) are dispensed into Greiner white, treated solid-bottom 1536-well assay plates (media-only control is added to column 3). Compounds are then transferred via Kalypsys pin tool equipped with 1536-pin array (10 nL slotted pins, V&P Scientific, San Diego, CA). Following addition of compound, the plates are incubated at 37 degrees C for 72 hours. CellTiter-Glo (2.5 µL/well) is then added, and the plates are read in a ViewLux reader (Perkin-Elmer, clear luminescence filter, 1 second exposure, 1x binning) following a 10 minute incubation. All cells are dispensed in DMEM phenol-red free media containing 10% FBS.
Library plates were screened starting from the lowest and proceeding to the highest concentration. Vehicle-only plates, with DMSO being pin-transferred to columns 5-48, will be inserted uniformly at the beginning and the end of each library in order to monitor and record any shifts in the background, which can be affected by reagent dispensers or loss in enzyme activity over time. Screening data will be corrected, normalized, and concentration-effect relationships will be derived by using publicly-available NCGC, NCATS curve fitting algorithms (http://ncgc.nih.gov/pub/openhts).
Potency means the concentration at half of the fitted maximal effect.

Q: With `c1ccc2c(c1)nnn2-c1ccncc1` as the compound, how does the Potency read?
A: inactive

Q: Which Potency does the source give for `C=CCNC(=O)c1ccccc1NC(=O)c1ccc(Cl)c(S(=O)(=O)Nc2cccc(C)c2C)c1` here?
A: 2.91 µM (active)

Q: For `CCN(CC)c1ncnc2c1ncn2[C@H]1CN(Cc2cccs2)C[C@@H](CO)O1`, which Potency is on record?
A: inactive

Q: With `CC(C)(C)c1ccc(C(=O)C[N+]2(C)CCCc3ccccc32)cc1` (configuration not stated) as the compound, how does the Potency read?
A: inactive

Q: With `CN1C(=O)C(CC(N)=O)N(NC(=O)c2ccc(Cl)cc2)C1=S` (configuration not stated) as the compound, how does the Potency read?
A: inactive

Q: Which Potency does the source give for `COc1ccc(NC(=O)CN(C)C(=O)c2cc(C3CC3)nn2-c2ccccc2)cc1` here?
A: inactive

Q: For `COc1ccc(C2C(=O)N(C3CCCCC3)CC(=O)N2Cc2ccccc2Cl)cc1OC` (configuration not stated), which Potency is on record?
A: inactive

Q: Which Potency does the source give for `COc1ccc(C(=O)COC(=O)c2c(C)noc2C)cc1Cl` here?
A: inactive

Q: With `Cc1ccc(C=O)cc1Cl` as the compound, how does the Potency read?
A: inactive

Q: Which Potency does the source give for `O=C(c1cc(-c2ccc(Cl)cc2)on1)N1CCN(c2ccccc2)CC1` here?
A: inactive

Q: With `S=C(NCC1COc2ccccc2O1)Nc1ccc(Br)cc1` (configuration not stated) as the compound, how does the Potency read?
A: 23.1 µM (active)

Q: With `CC(C)C[C@H]1CNC(=O)C(=O)N1C[C@H]1CCCN1C[C@H](Cc1ccc(O)cc1)N1C[C@H](CC(C)C)N(CC2CCCCCC2)C(=O)C1=O` as the compound, how does the Potency read?
A: inactive

Q: With `CSc1ncc(Sc2ccccc2)c(C(=O)O)n1` as the compound, how does the Potency read?
A: inactive

Q: With `CN(C)c1ccc(/C=C/C=C/c2ccnc3ccccc23)cc1` as the compound, how does the Potency read?
A: 6.51 µM (active)

Q: With `CC12CCC(C(=O)N(NC(=O)c3ccccc3O)C1=O)C2(C)C` (configuration not stated) as the compound, how does the Potency read?
A: 3.26 µM (active)

Q: Which Potency does the source give for `O=C(Nc1cccc2c1CCCC2)C1CCN(C(=O)NC2CCCCC2)CC1` here?
A: 13 µM (active)

Q: Which Potency does the source give for `O=C(c1cnn(-c2ccc(F)cc2)c1-n1cccc1)N1CCN(c2ccc(F)cc2)CC1` here?
A: 23.1 µM (active)

Q: For `Cc1c(CN2CCC(CO)(CCOc3ccccc3)CC2)[nH]c2ccc(Cl)cc12`, which Potency is on record?
A: 5.8 µM (active)

Q: With `CCn1cc(C(=O)NCc2ccccc2)c(=O)c2cc(S(=O)(=O)N3CCCCC3)ccc21` as the compound, how does the Potency read?
A: inactive

Q: With `O=C1NC(c2ccncc2)Nc2sc3c(c21)CCCC3` (configuration not stated) as the compound, how does the Potency read?
A: 20.6 µM (active)

Q: For `C/C(=N\NC(=O)CNc1cccc2ccccc12)c1ccc(Br)s1`, which Potency is on record?
A: inactive

Q: For `COc1ccc(-n2nnnc2SCc2nc(N)nc(N3CCOCC3)n2)cc1`, which Potency is on record?
A: inactive

Q: With `Cc1c(Cl)cccc1NC(=O)Nc1ccc(C(=O)N2CCCC2)cc1` as the compound, how does the Potency read?
A: 16.4 µM (active)

Q: For `Cc1ccccc1S(=O)(=O)NC(=O)C1(C)CCN1C(=O)C1(c2ccccc2)CCCC1` (configuration not stated), which Potency is on record?
A: inactive

Q: With `O=[N+]([O-])c1ccc(NCCCN2CCOCC2)c(Cl)c1` as the compound, how does the Potency read?
A: inactive

Q: For `COc1ccc(Nc2ncnc3ccc(Br)cc23)c(OC)c1`, which Potency is on record?
A: inactive

Q: Which Potency does the source give for `COc1cc(OC)c(/C=N/NC(=O)c2ccc([N+](=O)[O-])cc2)cc1Br` here?
A: inactive

Q: For `COc1ccc(C(O)c2nc(-c3ccc4c(c3)OCO4)cs2)cc1` (configuration not stated), which Potency is on record?
A: inactive

Q: For `O=C(CC1CCCCC1)NCc1ccccc1`, which Potency is on record?
A: inactive

Q: Which Potency does the source give for `Cc1nn(-c2ccccn2)c2c1C(c1ccncc1)C1=C(CC(C)(C)CC1=O)N2` (configuration not stated) here?
A: inactive

Q: For `COc1ccc(Cl)cc1NC(=O)COc1ccc2c(c1)OCO2`, which Potency is on record?
A: inactive

Q: Which Potency does the source give for `COc1ccc(Cn2cc(C(=O)c3ccc(C)cc3)c(=O)c3cc(OC)c(OC)cc32)cc1` here?
A: inactive

Q: With `CC1CCN(Cc2nc(-c3ccc(Cl)cc3)no2)CC1` as the compound, how does the Potency read?
A: inactive

Q: For `N=c1c2c3c(sc2nc2n1CCCCC2)CCCC3`, which Potency is on record?
A: inactive

Q: Which Potency does the source give for `CCOC(=O)N1CCN(C(=O)COc2ccc(Cl)cc2C)CC1` here?
A: inactive

Q: For `COc1cccc(Cn2c(SCc3ccc(C(=O)N4CCC(C)CC4)cc3)nc3ccncc32)c1`, which Potency is on record?
A: inactive

Q: Which Potency does the source give for `Cc1ccc(NC(=O)N2CCC(C(=O)NCc3ccc(F)cc3)CC2)cc1` here?
A: 18.4 µM (active)

Q: For `COCCNc1nc(Nc2ccccc2Cl)c2sc(-c3ccccc3)cc2n1`, which Potency is on record?
A: inactive

Q: For `Clc1ccc(CN2CCCCCC2)cc1Cl`, which Potency is on record?
A: inactive

Q: For `CN(N=O)c1ccc(C=C2c3ccccc3-c3ccccc32)cc1`, which Potency is on record?
A: inactive

Q: With `COc1cc(OC)c(C(=O)Nc2ccc(N(C)C)cc2)cc1OC` as the compound, how does the Potency read?
A: inactive

Q: For `COc1ccc(C(=O)NC2CC2)cc1OC1CCN(Cc2cnn(C)c2)CC1`, which Potency is on record?
A: inactive

Q: Which Potency does the source give for `CC1(C)Cc2cccc(OCC(=O)NCc3ccccc3)c2O1` here?
A: inactive

Q: For `CC(C)c1cc(C(=O)N/N=C/C(Br)=C/c2ccccc2)n[nH]1`, which Potency is on record?
A: inactive

Q: Which Potency does the source give for `CN(C)c1ccc(/C=C/c2sc3ccccc3[n+]2C)cc1` here?
A: inactive

Q: Which Potency does the source give for `COc1cccc(NC(=O)CSC2=Nc3ccccc3C3=NC(CC(=O)NC4CCCCC4)C(=O)N23)c1` (configuration not stated) here?
A: inactive

Q: For `CC(C)(C)c1ccc(C(=O)NCCn2c(N)c(C#N)c3nc4ccccc4nc32)cc1`, which Potency is on record?
A: inactive

Q: Which Potency does the source give for `CCOC(=O)c1c(NC(=O)CSc2cn(CC)c3ccccc23)sc2c1CCC2` here?
A: inactive

Q: For `CCOc1ccc(Cl)cc1-c1cc(C(=O)NCc2cccs2)[nH]n1`, which Potency is on record?
A: inactive

Q: For `C=CCn1c(=O)c(C(=O)NCc2ccc3c(c2)OCO3)c(O)c2ccccc21`, which Potency is on record?
A: inactive

Q: Which Potency does the source give for `CCOC(=O)N1CCN(S(=O)(=O)c2cc(Br)cc3c2N(C(=O)C2CC2)CC3)CC1` here?
A: inactive

Q: For `COC(=O)c1ccc(COc2ccc(/C=N/NC(=O)C(=O)Nc3ccc(OC)cc3)cc2OC)o1`, which Potency is on record?
A: inactive

Q: Which Potency does the source give for `CC1=C(C(=O)N2CCOCC2)CC(CC(=O)NCc2cccs2)C(=O)N1CCCN1CCCC1=O` (configuration not stated) here?
A: inactive

Q: Which Potency does the source give for `CCc1cc(C(=O)N(CC)CC(=O)Nc2c(F)cccc2F)sc1C` here?
A: inactive

Q: For `CC1(C)CC(=O)C=C(c2ccccc2CO)C1=O`, which Potency is on record?
A: inactive

Q: For `CCc1cc(=O)oc2cc(OCC(=O)N3CCCc4ccccc43)ccc12`, which Potency is on record?
A: inactive

Q: For `Cc1cccc(Nc2nc(C)nc(N)c2S(=O)(=O)c2ccccc2)c1`, which Potency is on record?
A: inactive

Q: With `O=C(CNS(=O)(=O)c1ccccc1)N1CCN(C(=O)c2ccco2)CC1` as the compound, how does the Potency read?
A: inactive

Q: Which Potency does the source give for `CC(=O)c1sc(N2C(=O)c3oc4ccccc4c(=O)c3C2c2ccc(C)cc2)nc1C` (configuration not stated) here?
A: inactive

Q: Which Potency does the source give for `CC(C)CC1C(=O)N(Cc2cn(CC3CCCCC3)nn2)CCS(=O)(=O)N1Cc1ccc(-c2ccc(Cl)cc2)cc1` (configuration not stated) here?
A: inactive

Q: With `COc1ccc(C(CCN(Cc2ccc(OC)c(OC)c2)C(=O)CCl)c2ccccc2)cc1` (configuration not stated) as the compound, how does the Potency read?
A: 20.6 µM (active)

Q: For `N=c1n(Cc2ccc(Cl)cc2)c2ccccc2n1CC(O)c1ccco1` (configuration not stated), which Potency is on record?
A: 20.6 µM (active)
